# Bioassay records (PubChem)
# A selection: hits, their analogues and other compounds. The true share with any hit is near 0.93%.
# LAP4-GFP MLPCN: alters LAP4-GFP fluorescence in TOR pathway yeast screen | AID 2023 | GFP response vs DMSO, % at 10 µM | 320,000 tested, 0.34% active | S. cerevisiae LAP4-GFP multiplex, flow cytometry GFP, 3 h; median GFP as percent of DMSO wells;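 active = GFP response vs DMSO above a set limit, about the screen mean plus 3 SD, cut at about 150% in these data; inconclusive = under 70 cell events counted for the yeast strain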
# AGP1-GFP MLPCN: alters AGP1-GFP fluorescence in TOR pathway yeast screen | GFP response vs DMSO, % at 10 µM | 320,000 tested, 0.02% active | S. cerevisiae AGP1-GFP multiplex flow cytometry, 3 h; GFP as percent of DMSO wells;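 active = GFP response relative to DMSO above a set limit, near screen average plus 3 SD, cut at about 150% in these data; inconclusive = fewer than 70 cells counted for the yeast strain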;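 also: median GFP channel fluorescence of the gated AGP1 strain per well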
# MEP2 TOR yeast: alters MEP2-GFP fluorescence in TOR pathway yeast screen; S. cerevisiae MEP2-GFP strain, flow cytometry GFP, 3 h; 100% = DMSO control level; GFP response vs DMSO, % at 10 µM; 330,000 tested, 0.51% active; AID 2016;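 active = GFP response versus DMSO above a set limit, roughly screen mean plus 3 SD, cut at about 180% in these data; inconclusive = fewer than 70 cells counted for a yeast strain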;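 also: median GFP fluorescence of the barcode-gated MEP2-GFP cells per well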
# CIT2 TOR yeast: alters CIT2-GFP fluorescence in TOR pathway yeast screen | 320,000 tested, 0.065% active | S. cerevisiae CIT2-GFP strain, flow cytometry, 3 h; 100 means same as DMSO wells | GFP response vs DMSO, % at 10 µM | AID 2029;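 active = GFP response relative to DMSO above a set limit, near the screen mean plus 3 SD, cut at about 150% in these data; inconclusive = Fewer than 70 cells measured for a yeast strain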;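 also: ratio of well median GFP fluorescence to mean of DMSO wells on the plate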
# RPL19A-GFP yeast: alters RPL19A-GFP fluorescence in TOR pathway yeast screen | S. cerevisiae RPL19A-GFP strain, flow cytometry, 3 h; active compounds read low | percent response vs DMSO, % at 10 µM | 330,000 tested, 0.3% active | AID 2025;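 active = percent response vs DMSO below 50%; inconclusive = fewer than 70 events counted for the yeast strain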;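 also: median channel GFP fluorescence of the barcoded RPL19A-GFP strain; lower means less RPL19A-GFP as with rapamycin TOR inhibition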
# A number is an active result; . = inactive; ? = inconclusive; / = not tested or not shown; [ ] = another dose, or the depositor's remark.
SMILES,LAP4-GFP MLPCN,AGP1-GFP MLPCN,MEP2 TOR yeast,CIT2 TOR yeast,RPL19A-GFP yeast
O=C1OC(c2ccc(F)cc2)=C/C1=C\c1ccc(O)cc1,.,.,.,.,.
CCn1cc(S(=O)(=O)CC(=O)Nc2ccc3c(c2)OCCO3)c2ccccc21,.,?,226.0[may fluoresce violet],?,23.3[may fluoresce violet]
CC(=O)C(=[N+]=[N-])C(=O)NCc1ccccc1,.,.,209[may fluoresce violet],?,.
COC(=O)c1ccc(NC(=O)C23CCC(C)(C(=O)O2)C3(C)C)cc1 (stereo not drawn),150,.,.,.,.
CN1CCc2c(sc3c2C(=O)NC(c2ccc4c(c2)OCO4)N3)C1 (stereo not drawn),.,.,202,.,.
O=C(Cc1ccccc1)NNc1c2ccccc2nc2ccccc12,.,.,.,.,.
COc1ccc(/C=N/NC(=O)C2(C)NC(C)(C)Cc3ccccc32)cc1 (stereo not drawn),158,160,239,.,.
CC1CCN(C(=O)COC(=O)/C=C/c2ccco2)CC1,.,.,.,.,.
Cc1ccc(C(NC(=O)C(C)C)c2cc([N+](=O)[O-])c3cccnc3c2O)cc1 (stereo not drawn),.,.,.,.,.
Cc1oc2cc3c(C(=O)N4CCCCC4)c(C)oc3cc2c1C(=O)N1CCCCC1,.,?,259[may fluoresce violet],?,46[may fluoresce violet]
CN(C)c1nc(C#N)nc(N(C)C)n1,.,.,.,.,.
O=C(O)c1cccc(NC(=O)c2ccc3c(c2)C(=O)N(c2ccccc2)C3=O)c1,.,?,376[may fluoresce violet],?,.
CCN(CC)S(=O)(=O)c1cccc(C(=O)NCC(c2ccccc2)N(C)C)c1 (stereo not drawn),204,.,.,.,.
CCCCn1c(SCC(=O)N2CCCC2)nc2c1c(=O)n(C)c(=O)n2C,.,.,.,.,.
O=[N+]([O-])c1ccc(O)c(/C=N/n2cnc3ccccc32)c1,.,?,184[may fluoresce violet],?,.
NS(=O)(=O)OCC(Cc1ccccc1)N1C(=O)c2ccccc2C1=O (stereo not drawn),.,.,.,.,.
O=S(=O)(/N=C(/c1ccccc1)N1CCOCC1)c1ccc(Br)cc1,.,.,.,.,.
O=C(CCNc1ccc(F)cc1)c1ccco1,.,.,276[may fluoresce violet],?,44[may fluoresce violet]
CCOC(=O)Nc1c2ccccc2nc2ccccc12,.,.,207[may fluoresce violet],?,.
COc1ccc(C(=O)NCC(C)C)c(OC)c1,.,.,.,.,.
COc1cc(C#N)c(NS(=O)(=O)c2ccc3[nH]c(=O)sc3c2)cc1OC,.,.,.,.,.
N/C(=N\OC(=O)c1ccc(Cl)cc1)c1ccn[nH]1,.,.,.,152,.
CCCOc1ccc(-c2c(C(=O)N/N=C/C3CC=CCC3)nnn2-c2nonc2N)cc1 (stereo not drawn),.,.,.,.,.
O=C(NCCc1ccccc1)c1cnc2n(c1=O)CCS2,.,.,.,.,.
COc1ccc(C(=O)NNC(=S)NC(=O)c2ccco2)cc1,.,.,.,.,.
SMILES,LAP4-GFP MLPCN,AGP1-GFP MLPCN,MEP2 TOR yeast,CIT2 TOR yeast,RPL19A-GFP yeast
Cc1ccc(S(=O)(=O)CC#CCOC(=O)c2ccc([N+](=O)[O-])cc2)cc1,156.0,.,.,.,.
Cc1c(NC(=O)C(C)OC(=O)/C=C/c2ccc3c(c2)OCO3)c(=O)n(-c2ccccc2)n1C (stereo not drawn),.,.,.,.,.
CCOc1cc(/C=C2\SC(=NC)N(C)C2=O)c(Br)cc1OC(C)=O,.,?,197[may fluoresce violet],?,41[may fluoresce violet]
CC(=O)COc1ccc2c(C)c(C)c(=O)oc2c1,.,.,.,.,/
CCCCCCN1C2=NCCCN2c2ccccc21,.,.,.,.,.
Nc1ccc2nc(-c3ccc(-c4nc5ccc(N)cc5[nH]4)cc3)[nH]c2c1,151,.,.,.,.
CCCc1cc(=O)oc2c(CN3CCCC3)c(O)c(Cl)cc12,.,.,.,.,.
CS(=O)(=O)N1CCc2cc(C(=O)Nc3ccc(COCC(F)(F)F)cc3)ccc21,.,.,.,155,.
COc1ccc(CCNC(=O)[C@@H](NC(=O)N2CC(=O)Nc3ccccc32)C(C)C)cc1OC,.,.,.,.,.
CCCCc1nc2c(C)c(N)cnc2n1Cc1cccc([N+](=O)[O-])c1,.,.,.,.,.
Oc1oc(-c2ccccc2)nc1C=Nc1ccccc1,.,.,.,.,.
O=C(CSc1ccccc1F)NCC(c1cccs1)N1CCOCC1 (stereo not drawn),.,.,.,.,.
O=C(CSc1ncnc2c1oc1ccccc12)Nc1cccc(C(F)(F)F)c1,.,.,.,.,.
CC(C(=O)NCCc1ccc(F)cc1)N1CCN(Cc2ccccc2)CC1 (stereo not drawn),.,.,213,.,.
CCc1nnc(SCC(=O)Nc2ccccc2Cl)nc1CC,.,.,.,.,.
COCCn1c(C)cc(O)c(C(=O)Nc2cccc(Cl)c2)c1=O,.,.,191[may fluoresce violet],?,.
Cc1c(C)c2ccc(OS(C)(=O)=O)cc2oc1=O,.,.,350.8[may fluoresce violet],?,47.1[may fluoresce violet]
O=C(NNC1=NCCC1)c1cccc(Br)c1,174,.,.,.,.
Cc1nn(Cc2c(Cl)cccc2Cl)c(C)c1C(=O)NCc1ccc(C)n1C,.,/,216[may fluoresce violet],?,.
Cc1nnc(SCC(=O)Nc2ccc(N3CCN(S(C)(=O)=O)CC3)cc2)o1,.,.,.,.,.
COC(=O)Cc1csc(Nc2ccc(F)c(Cl)c2)n1,196.5,.,.,.,.
Cc1cccc(SCC(=O)Nc2ccc3c(c2)OCCO3)c1,.,.,.,174.4[may fluoresce green],.
CSc1ccc(/C=N/NC(=O)c2cccc(O)c2)cc1,.,.,187.5[may fluoresce violet],?,.
Cc1ccc(NC(=S)N/N=C/c2c(C)[nH]c3ccccc23)cc1,183.8,.,.,.,.
COC(=O)/C=C/CC(C)OS(N)(=O)=O (stereo not drawn),.,.,.,.,.
SMILES,LAP4-GFP MLPCN,AGP1-GFP MLPCN,MEP2 TOR yeast,CIT2 TOR yeast,RPL19A-GFP yeast
Cc1ccc(C(=O)N/N=c2\oc3ccccc3cc2C(N)=O)cc1,.,.,.,.,.
CCc1nnc(NC(=O)c2ccc(S(=O)(=O)N3CCCC(C)C3)cc2)o1 (stereo not drawn),150.5,.,.,.,.
CCc1nnc(NC(=O)c2ccc(-c3cc(C(F)(F)F)ccc3Cl)o2)s1,.,.,180[may fluoresce violet],?,.
Cc1cccc(/C=C/c2onc(C)c2[N+](=O)[O-])n1,204,.,.,.,.
CCOC(=O)CN1C(=O)CSc2ccc(S(=O)(=O)N3CCOCC3)cc21,.,?,275[may fluoresce violet],?,33[may fluoresce violet]
O=C(Nc1nc(-c2ccccn2)cs1)c1ccc(-c2ccccc2F)o1,170[may fluoresce violet],.,.,?,.
Cc1ccc(OCC(=O)Nc2ccc(NC(=O)c3ccco3)cc2)c(C)c1,.,.,.,.,.
